This is part of a sample that, as a whole, favours compounds with a hit. Of some 83,000 tested, about 20% had one in any assay.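 The endpoint reported here, percent growth, reads 100 for growth as untreated, 0 for no net growth and -100 for all cells dead.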 Unmarked numbers belong to inactive results. Active and inactive are the calls of the source. Rule for the calls: active = growth percent below 10; inactive = the rest.

The values that follow come from PubChem BioAssay (NCI).

Among the test systems are T-47D breast; BT-549 breast; MDA-MB-435 melanoma; SW-620 colon; MCF7 breast; HCT-116 colon; HCC-2998 colon; KM12 colon.
What all share (test): NCI-60 one-dose screen, 48 h (100 = growth as untreated, 0 = no growth, -100 = all killed)
What all share (settings): 10 µM unless noted

In the case of `CCNc1ncnc2c1cnn2C1CCCO1` (stereo not given), the growth with T-47D breast was 104%; in the experiment on BT-549 breast, 105%; in the experiment on MDA-MB-435 melanoma, 103%; in the experiment with SW-620 colon, 100%; in the experiment on MCF7 breast, 102%; in the experiment with HCT-116 colon it was 100%. The growth in the experiment on HCC-2998 colon was 109%; in the experiment with KM12 colon, 99.1%.

Consider `N#Cc1c(N)n(CCNC(=O)c2ccccc2)c2nc3ccccc3nc12`, for which the growth was 95.4% with T-47D breast; 140% with BT-549 breast; 95.9% in the experiment with MDA-MB-435 melanoma; 123% with SW-620 colon; 109% in the experiment on MCF7 breast; 102% with HCT-116 colon. Besides, the growth in the experiment with HCC-2998 colon is 97.4%; in the experiment with KM12 colon, 114%.

For the compound `Clc1ccc2c(NCCCCNc3nc(N4CCOCC4)nc4ccccc34)ccnc2c1`, the growth is 8.21% (active) in the experiment with T-47D breast; 107% in the experiment with BT-549 breast; 14.1% in the experiment on MDA-MB-435 melanoma; 14.9% in the experiment with SW-620 colon; 33.3% in the experiment with MCF7 breast; -7.74% (active) in the experiment on HCT-116 colon. Moreover, the growth with HCC-2998 colon is 58.3%; in the experiment with KM12 colon it was 33.4%.

`COc1cc(C2CC(=O)c3ccccc3N2)cc(OC)c1OC` (stereo not given): the growth was 92.6% in the experiment with T-47D breast; 104% with BT-549 breast; 105% in the experiment on MDA-MB-435 melanoma; 100% in the experiment on SW-620 colon; 96.8% in the experiment with MCF7 breast; 104% with HCT-116 colon. For the same compound, the growth in the experiment with HCC-2998 colon is 109%; with KM12 colon it was 99.6%.

In the case of `CCOC(=O)n1cc(-c2nonc2-c2cn(C)c3ncccc23)c2ccccc21`, the growth is 15.2% in the experiment on T-47D breast; 87.9% in the experiment on BT-549 breast; 50.2% in the experiment with MDA-MB-435 melanoma; 76.6% in the experiment on SW-620 colon; 35% in the experiment with MCF7 breast; 80.4% in the experiment on HCT-116 colon. The figures for the growth with HCC-2998 colon and in the experiment with KM12 colon were 89.6% and 66.5%, respectively.

Consider `CCCN1CCN(c2ccc3nc(-c4ccc5nc(-c6ccc(OCC)cc6)[nH]c5c4)[nH]c3c2)CC1`, for which the growth was 47.2% in the experiment on T-47D breast; 71.2% in the experiment with BT-549 breast; 27.6% in the experiment with MDA-MB-435 melanoma; -83.7% (active) with SW-620 colon; -69.7% (active) in the experiment with MCF7 breast; -89.8% (active) in the experiment with HCT-116 colon. For the same compound, the results for the growth in the experiment on HCC-2998 colon and with KM12 colon were -96.9% (active) and 42.8%, respectively.

In the case of `CNC(=O)c1cc(Oc2ccc(NC(=O)Nc3ccc(Cl)c(OC(F)(F)F)c3)c(F)c2)ccn1`, the growth in the experiment with T-47D breast is -2.82% (active); in the experiment with BT-549 breast, 60.4%; in the experiment on MDA-MB-435 melanoma it was 19.4%; with SW-620 colon, 43.1%; in the experiment on MCF7 breast, 17.1%; in the experiment on HCT-116 colon, 14%. The growth with HCC-2998 colon was 39%; in the experiment on KM12 colon, 13.3%.

With `COc1nc2c(c(=O)n1C)CN(Cc1ccccc1)C=N2`, the growth in the experiment with T-47D breast is 67.1%; with BT-549 breast, -4.81% (active); with MDA-MB-435 melanoma, 117%; with SW-620 colon it was 99.6%; in the experiment on MCF7 breast, 101%; in the experiment on HCT-116 colon, 107%. The growth with HCC-2998 colon was 113%; in the experiment with KM12 colon, 98.9%.

As for `CC1=C[C@H]2c3c(c(O)c(O)c4oc(-c5ccccc5)cc(=O)c34)[C@H](c3cc(O)c(O)c4oc(-c5ccccc5)cc(=O)c34)[C@H]2C(C)(C)C1`, the growth in the experiment on T-47D breast was 4.7% (active); with BT-549 breast, 0.289% (active); in the experiment on MDA-MB-435 melanoma it was -32.9% (active); with SW-620 colon, 7.43% (active); in the experiment with MCF7 breast, 9.62% (active); with HCT-116 colon it was -56.3% (active). Further, the growth with HCC-2998 colon was 0.939% (active); in the experiment with KM12 colon, -14.9% (active).

As for `O=C(O)c1ccc(N=CC(=O)c2ccc(-c3ccccc3)cc2)cc1`, the growth with T-47D breast was 100%; with BT-549 breast it was 103%; in the experiment with MDA-MB-435 melanoma, 103%; in the experiment with SW-620 colon, 93.3%; with MCF7 breast it was 97.6%; in the experiment on HCT-116 colon, 97.9%. For the same compound, the growth in the experiment with HCC-2998 colon is 96.7%; in the experiment on KM12 colon, 102%.

For `CSc1ccc(-c2n[nH]nc2-c2cc3ccccc3s2)cc1`, the growth is 44.9% in the experiment on T-47D breast; 46.8% in the experiment on BT-549 breast; -19% (active) in the experiment with MDA-MB-435 melanoma; 23.7% in the experiment with SW-620 colon; 27.7% in the experiment with MCF7 breast; 30.5% in the experiment with HCT-116 colon. For the same compound, the growth with HCC-2998 colon was 82.3%; in the experiment with KM12 colon, 32.2%.

`CCN(CC)c1ccc2c(c1)Oc1nc(N)c(C#N)c(N)c1C2Sc1ccc(SC)cc1` (stereo not given): the growth with T-47D breast is -4.08% (active); in the experiment with BT-549 breast, -80.4% (active); in the experiment on MDA-MB-435 melanoma it was -25.7% (active); with SW-620 colon, -70.7% (active); in the experiment with MCF7 breast, -0.904% (active); in the experiment on HCT-116 colon it was -27.5% (active). The growth with HCC-2998 colon was -72.2% (active); with KM12 colon it was -74.5% (active).

For the compound `O=C(COc1ccc(-c2nc3cc(Cl)c(Cl)cc3[nH]2)cc1)N=Nc1c(O)[nH]c2ccccc12`, the growth is -37.9% (active) in the experiment with T-47D breast; 64.7% with BT-549 breast; 25.6% in the experiment with MDA-MB-435 melanoma; -32.3% (active) with SW-620 colon; -49.7% (active) in the experiment with MCF7 breast; 16.2% with HCT-116 colon. Moreover, the values for the growth with HCC-2998 colon and in the experiment on KM12 colon were -3.87% (active) and -38.8% (active), respectively.

For `O=C1c2cc3c(cc2-c2c1c1ccc(F)cc1c(=O)n2CCCNCCO)OCO3`, the growth with T-47D breast was -17.7% (active); in the experiment with BT-549 breast, -20% (active); in the experiment on MDA-MB-435 melanoma, -71.5% (active); with SW-620 colon, -41.5% (active); in the experiment on MCF7 breast, -65.5% (active); in the experiment on HCT-116 colon it was -43.1% (active). The growth in the experiment with HCC-2998 colon is -65.7% (active); in the experiment on KM12 colon, -29.9% (active).

On to `CCOC(=O)n1cc(-c2nonc2-c2cn(C)c3ncccc23)c2cc(F)ccc21`, for which the growth was 10.4% with T-47D breast; 93.1% in the experiment on BT-549 breast; 94.7% with MDA-MB-435 melanoma; 89.5% with SW-620 colon; 27.2% with MCF7 breast; 69.5% in the experiment on HCT-116 colon. Besides, the values for the growth in the experiment with HCC-2998 colon and in the experiment with KM12 colon were 86.4% and 73.5%, respectively.
